# Experimental data from paper PMC7862700, “An all-to-all approach to the identification of sequence-specific readers for epigenetic DNA modifications on cytosine”.
# Columns and labels:
# Experiment in all cases: DAPPL (digital affinity profiling via proximity ligation, sequencing); 10 mM Tris-HCl pH 7.5, 50 mM NaCl, 1 mM DTT, 4% glycerol, room temperature, 30 min; GST-TFs on glutathione beads, 16-mer random dsDNA library, 0.1% formaldehyde crosslink after washing; high values mean tight binding
# Conditions in all cases: protein: recombinant; tags: N-terminal GST; dsDNA, one strand shown
# [1] = biological target: SPI1 (Homo sapiens, UniProt P17947 1-270)
# In short: (§1)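 Yeast served to express human transcription factors as GST fusions, which were then captured on glutathione beads and labelled with DNA barcodes. Pooled with a tag-only sample, they were incubated with 200 nmole of a 16-mer random double-stranded DNA library for 30 min at room temperature in Tris/NaCl/DTT/glycerol buffer, washed, crosslinked with 0.1% formaldehyde, ligated by proximity, amplified by PCR and sequenced. Dividing each hexamer's read frequency for a factor by its frequency for the tag-only sample gives the binding signal.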
# [2] = biological target: SPIB (Homo sapiens, UniProt Q01892 1-262)
# In short: as §1
# [3] = biological target: T1, ELK3 (Homo sapiens, UniProt P41970 1-407)
# T1 sequence: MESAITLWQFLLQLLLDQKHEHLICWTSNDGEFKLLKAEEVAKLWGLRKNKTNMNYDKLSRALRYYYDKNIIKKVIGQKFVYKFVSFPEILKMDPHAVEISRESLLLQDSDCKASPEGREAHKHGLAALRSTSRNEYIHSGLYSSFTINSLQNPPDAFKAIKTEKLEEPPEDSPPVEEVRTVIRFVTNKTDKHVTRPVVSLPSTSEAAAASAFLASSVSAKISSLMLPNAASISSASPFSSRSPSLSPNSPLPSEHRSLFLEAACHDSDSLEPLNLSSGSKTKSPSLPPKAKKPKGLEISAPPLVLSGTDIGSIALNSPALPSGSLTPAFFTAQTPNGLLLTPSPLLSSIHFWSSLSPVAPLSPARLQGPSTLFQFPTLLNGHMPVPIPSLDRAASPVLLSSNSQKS
# In short: as §1
# [4] = biological target: T2, ELF3 (Homo sapiens, UniProt P78545 1-371)
# T2 sequence: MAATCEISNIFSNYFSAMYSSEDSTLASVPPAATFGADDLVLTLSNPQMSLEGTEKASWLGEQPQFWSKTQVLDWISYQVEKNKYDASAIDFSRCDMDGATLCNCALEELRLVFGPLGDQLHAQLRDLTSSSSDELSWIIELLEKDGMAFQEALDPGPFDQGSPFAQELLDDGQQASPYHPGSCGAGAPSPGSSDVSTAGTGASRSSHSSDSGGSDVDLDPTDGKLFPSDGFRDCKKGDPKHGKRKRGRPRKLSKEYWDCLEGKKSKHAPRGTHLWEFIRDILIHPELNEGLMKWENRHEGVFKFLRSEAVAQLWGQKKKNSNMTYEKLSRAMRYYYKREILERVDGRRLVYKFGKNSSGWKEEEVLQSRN
# In short: as §1
# [5] = biological target: CRX (Homo sapiens, UniProt O43186 1-299)
# In short: as §1
# [6] = biological target: ETV1 (Homo sapiens, UniProt P50549 1-477)
# In short: as §1
# [7] = biological target: T3, ERF (Homo sapiens, UniProt P50548 1-548)
# T3 sequence: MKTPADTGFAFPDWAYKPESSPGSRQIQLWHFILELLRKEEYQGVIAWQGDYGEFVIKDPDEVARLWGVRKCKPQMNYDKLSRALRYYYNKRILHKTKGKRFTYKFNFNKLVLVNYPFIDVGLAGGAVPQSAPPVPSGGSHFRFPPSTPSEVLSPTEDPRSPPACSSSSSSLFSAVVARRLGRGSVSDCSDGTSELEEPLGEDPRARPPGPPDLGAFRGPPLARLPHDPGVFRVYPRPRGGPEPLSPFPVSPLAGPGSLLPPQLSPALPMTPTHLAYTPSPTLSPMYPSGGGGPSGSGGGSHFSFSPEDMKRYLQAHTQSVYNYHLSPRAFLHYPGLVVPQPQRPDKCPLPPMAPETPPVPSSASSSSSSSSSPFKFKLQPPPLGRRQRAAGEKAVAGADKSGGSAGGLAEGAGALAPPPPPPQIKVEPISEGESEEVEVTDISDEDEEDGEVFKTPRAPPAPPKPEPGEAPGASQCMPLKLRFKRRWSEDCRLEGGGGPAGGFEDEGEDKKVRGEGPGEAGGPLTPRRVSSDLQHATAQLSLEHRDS
# In short: as §1
# [8] = biological target: T4, ETV3L (Homo sapiens, UniProt Q6ZN32 1-361)
# T4 sequence: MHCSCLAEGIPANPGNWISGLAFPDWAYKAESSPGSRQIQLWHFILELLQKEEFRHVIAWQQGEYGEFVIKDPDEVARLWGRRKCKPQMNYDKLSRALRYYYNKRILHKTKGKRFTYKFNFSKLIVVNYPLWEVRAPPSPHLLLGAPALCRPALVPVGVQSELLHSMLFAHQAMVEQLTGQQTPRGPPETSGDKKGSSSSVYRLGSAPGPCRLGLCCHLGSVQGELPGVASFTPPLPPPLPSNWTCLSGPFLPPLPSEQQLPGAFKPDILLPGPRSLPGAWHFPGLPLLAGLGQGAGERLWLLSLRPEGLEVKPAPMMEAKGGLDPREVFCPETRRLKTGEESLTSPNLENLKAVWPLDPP
# In short: as §1
# [9] = biological target: T5, ETV7 (Homo sapiens, UniProt Q9Y603 1-341)
# T5 sequence: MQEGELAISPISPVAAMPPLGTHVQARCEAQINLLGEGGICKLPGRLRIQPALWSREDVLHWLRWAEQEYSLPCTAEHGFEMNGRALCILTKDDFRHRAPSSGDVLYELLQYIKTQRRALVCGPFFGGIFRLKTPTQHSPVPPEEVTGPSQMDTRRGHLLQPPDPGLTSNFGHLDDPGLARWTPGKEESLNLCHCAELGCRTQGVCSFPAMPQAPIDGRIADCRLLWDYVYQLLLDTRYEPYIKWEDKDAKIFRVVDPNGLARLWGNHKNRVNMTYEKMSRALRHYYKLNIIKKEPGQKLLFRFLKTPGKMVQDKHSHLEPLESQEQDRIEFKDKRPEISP
# In short: as §1
# [10] = biological target: ETV6 (Homo sapiens, UniProt P41212 1-452)
# In short: as §1
# [11] = biological target: T6, ETV2 (Homo sapiens, UniProt O00321 1-342)
# T6 sequence: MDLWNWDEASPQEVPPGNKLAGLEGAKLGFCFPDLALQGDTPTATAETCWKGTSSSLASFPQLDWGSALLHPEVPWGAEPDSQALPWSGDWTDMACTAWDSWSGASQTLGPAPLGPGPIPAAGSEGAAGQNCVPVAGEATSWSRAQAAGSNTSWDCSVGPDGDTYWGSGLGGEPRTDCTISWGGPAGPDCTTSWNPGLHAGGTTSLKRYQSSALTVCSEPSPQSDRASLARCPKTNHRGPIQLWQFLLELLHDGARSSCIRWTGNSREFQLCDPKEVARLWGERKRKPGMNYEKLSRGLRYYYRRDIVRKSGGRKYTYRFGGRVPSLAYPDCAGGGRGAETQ
# In short: as §1
# [12] = biological target: T7, GABPA (Homo sapiens, UniProt Q06546 1-454)
# T7 sequence: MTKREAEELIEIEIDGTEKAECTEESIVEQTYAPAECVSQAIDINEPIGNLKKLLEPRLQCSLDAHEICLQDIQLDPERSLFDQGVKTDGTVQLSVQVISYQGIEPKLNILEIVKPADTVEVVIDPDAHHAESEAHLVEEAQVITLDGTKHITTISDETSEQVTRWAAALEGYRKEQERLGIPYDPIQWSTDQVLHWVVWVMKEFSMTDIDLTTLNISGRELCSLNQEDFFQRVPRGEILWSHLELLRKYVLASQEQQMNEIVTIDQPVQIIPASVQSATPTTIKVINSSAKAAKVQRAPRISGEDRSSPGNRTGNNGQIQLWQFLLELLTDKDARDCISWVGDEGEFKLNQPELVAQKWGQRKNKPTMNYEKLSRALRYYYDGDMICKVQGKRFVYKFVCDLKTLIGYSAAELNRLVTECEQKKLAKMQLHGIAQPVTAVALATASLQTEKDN
# In short: as §1
# [13] = biological target: T8, EHF (Homo sapiens, UniProt Q9NZC4 1-300)
# T8 sequence: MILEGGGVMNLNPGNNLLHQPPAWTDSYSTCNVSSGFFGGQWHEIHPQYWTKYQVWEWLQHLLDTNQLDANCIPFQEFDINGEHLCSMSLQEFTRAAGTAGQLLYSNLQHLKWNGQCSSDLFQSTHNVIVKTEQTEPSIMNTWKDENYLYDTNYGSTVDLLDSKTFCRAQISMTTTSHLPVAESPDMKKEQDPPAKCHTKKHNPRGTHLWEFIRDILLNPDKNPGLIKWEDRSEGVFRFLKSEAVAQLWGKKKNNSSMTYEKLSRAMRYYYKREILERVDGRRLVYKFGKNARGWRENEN
# In short: as §1
# [14] = biological target: T9, ETV3 (Homo sapiens, UniProt P41162-2 1-143)
# T9 sequence: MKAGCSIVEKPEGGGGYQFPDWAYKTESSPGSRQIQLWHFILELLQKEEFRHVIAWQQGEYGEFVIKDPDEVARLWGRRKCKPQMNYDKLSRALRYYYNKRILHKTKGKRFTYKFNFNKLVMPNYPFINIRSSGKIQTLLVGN
# In short: as §1
# ETV1, sequence (P50549 whole entry): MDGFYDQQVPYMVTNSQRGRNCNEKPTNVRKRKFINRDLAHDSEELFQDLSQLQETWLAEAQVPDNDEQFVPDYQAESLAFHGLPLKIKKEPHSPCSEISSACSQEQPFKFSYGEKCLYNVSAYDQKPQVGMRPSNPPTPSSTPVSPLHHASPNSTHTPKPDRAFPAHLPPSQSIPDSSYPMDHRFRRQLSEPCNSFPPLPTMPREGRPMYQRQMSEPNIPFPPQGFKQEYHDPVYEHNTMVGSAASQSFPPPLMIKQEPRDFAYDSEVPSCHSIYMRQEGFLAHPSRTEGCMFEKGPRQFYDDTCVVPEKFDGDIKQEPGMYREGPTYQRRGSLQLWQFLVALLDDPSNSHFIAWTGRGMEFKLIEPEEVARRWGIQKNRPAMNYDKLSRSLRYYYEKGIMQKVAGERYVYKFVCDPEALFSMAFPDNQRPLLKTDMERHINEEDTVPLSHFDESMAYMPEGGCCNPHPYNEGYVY
# CRX, sequence (O43186 whole entry): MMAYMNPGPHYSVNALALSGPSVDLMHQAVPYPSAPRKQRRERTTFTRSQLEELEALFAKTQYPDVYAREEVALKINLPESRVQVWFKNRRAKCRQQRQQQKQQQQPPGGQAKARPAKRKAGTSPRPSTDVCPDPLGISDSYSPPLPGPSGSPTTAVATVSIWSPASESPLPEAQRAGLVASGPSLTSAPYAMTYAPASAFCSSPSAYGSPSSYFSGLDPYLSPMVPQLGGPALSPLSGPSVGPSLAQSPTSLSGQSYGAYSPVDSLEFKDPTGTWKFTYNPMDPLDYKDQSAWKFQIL
# ETV6, sequence (P41212 whole entry): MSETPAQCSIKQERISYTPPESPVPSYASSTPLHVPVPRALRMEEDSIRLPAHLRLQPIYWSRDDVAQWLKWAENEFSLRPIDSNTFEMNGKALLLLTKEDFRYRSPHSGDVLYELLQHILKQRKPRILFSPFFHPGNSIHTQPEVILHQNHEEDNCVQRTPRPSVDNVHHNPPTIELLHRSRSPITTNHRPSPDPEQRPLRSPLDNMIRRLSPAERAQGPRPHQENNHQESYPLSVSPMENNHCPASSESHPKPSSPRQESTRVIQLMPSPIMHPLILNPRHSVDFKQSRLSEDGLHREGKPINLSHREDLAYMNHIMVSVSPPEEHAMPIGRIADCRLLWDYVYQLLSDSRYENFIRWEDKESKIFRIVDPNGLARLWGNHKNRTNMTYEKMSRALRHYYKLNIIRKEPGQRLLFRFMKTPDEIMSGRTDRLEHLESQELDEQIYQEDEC
# SPIB, sequence (Q01892 whole entry): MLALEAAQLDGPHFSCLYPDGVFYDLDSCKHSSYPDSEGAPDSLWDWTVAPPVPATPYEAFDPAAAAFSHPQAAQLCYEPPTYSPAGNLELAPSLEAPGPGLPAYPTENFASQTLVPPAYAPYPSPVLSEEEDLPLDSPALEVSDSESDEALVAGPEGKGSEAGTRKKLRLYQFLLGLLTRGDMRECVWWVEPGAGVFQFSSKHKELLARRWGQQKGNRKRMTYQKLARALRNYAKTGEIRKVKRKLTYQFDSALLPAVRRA
sequence,measurement,setting,value
AGTTTA,binding signal,[1],"1.01 fold enrichment (6-mer frequency, TF over GST control)"
same,binding signal,[2],"1.04 fold enrichment (6-mer frequency, TF over GST control)"
same,binding signal,[3],"1.03 fold enrichment (6-mer frequency, TF over GST control)"
same,binding signal,[4],"1.11 fold enrichment (6-mer frequency, TF over GST control)"
same,binding signal,[5],"1.08 fold enrichment (6-mer frequency, TF over GST control)"
same,binding signal,[6],"1.04 fold enrichment (6-mer frequency, TF over GST control)"
same,binding signal,[7],"1.01 fold enrichment (6-mer frequency, TF over GST control)"
same,binding signal,[8],"1.09 fold enrichment (6-mer frequency, TF over GST control)"
same,binding signal,[9],"1.02 fold enrichment (6-mer frequency, TF over GST control)"
same,binding signal,[10],"1.12 fold enrichment (6-mer frequency, TF over GST control)"
ACAAGT,binding signal,[4],"1 fold enrichment (6-mer frequency, TF over GST control)"
TCGTCG,binding signal,[11],"1.05 fold enrichment (6-mer frequency, TF over GST control)"
AGGCCT,binding signal,[12],"1.08 fold enrichment (6-mer frequency, TF over GST control)"
same,binding signal,[3],"1.01 fold enrichment (6-mer frequency, TF over GST control)"
same,binding signal,[11],"1.01 fold enrichment (6-mer frequency, TF over GST control)"
same,binding signal,[5],"1.07 fold enrichment (6-mer frequency, TF over GST control)"
same,binding signal,[9],"1.01 fold enrichment (6-mer frequency, TF over GST control)"
GTAGCC,binding signal,[1],"1.03 fold enrichment (6-mer frequency, TF over GST control)"
same,binding signal,[4],"1.06 fold enrichment (6-mer frequency, TF over GST control)"
same,binding signal,[6],"1 fold enrichment (6-mer frequency, TF over GST control)"
GCAAAG,binding signal,[11],"1.12 fold enrichment (6-mer frequency, TF over GST control)"
GTTCAG,binding signal,[11],"1.01 fold enrichment (6-mer frequency, TF over GST control)"
GACTTG,binding signal,[4],"1.08 fold enrichment (6-mer frequency, TF over GST control)"
GACCCC,binding signal,[4],"1.04 fold enrichment (6-mer frequency, TF over GST control)"
GACCGA,binding signal,[11],"1.04 fold enrichment (6-mer frequency, TF over GST control)"
GTCAAA,binding signal,[4],"1 fold enrichment (6-mer frequency, TF over GST control)"
same,binding signal,[6],"1 fold enrichment (6-mer frequency, TF over GST control)"
GCGGCA,binding signal,[4],"1.01 fold enrichment (6-mer frequency, TF over GST control)"
GATAAC,binding signal,[11],"1.08 fold enrichment (6-mer frequency, TF over GST control)"
same,binding signal,[5],"1.13 fold enrichment (6-mer frequency, TF over GST control)"
ACCCGT,binding signal,[11],"1 fold enrichment (6-mer frequency, TF over GST control)"
GTGTAA,binding signal,[1],"1.04 fold enrichment (6-mer frequency, TF over GST control)"
same,binding signal,[4],"1.11 fold enrichment (6-mer frequency, TF over GST control)"
CAACAG,binding signal,[13],"1 fold enrichment (6-mer frequency, TF over GST control)"
same,binding signal,[3],"1.01 fold enrichment (6-mer frequency, TF over GST control)"
same,binding signal,[4],"1.03 fold enrichment (6-mer frequency, TF over GST control)"
same,binding signal,[14],"1.02 fold enrichment (6-mer frequency, TF over GST control)"
AGCTTG,binding signal,[12],"1.02 fold enrichment (6-mer frequency, TF over GST control)"
same,binding signal,[5],"1.04 fold enrichment (6-mer frequency, TF over GST control)"
TGACAG,binding signal,[4],"1.09 fold enrichment (6-mer frequency, TF over GST control)"
same,binding signal,[8],"1 fold enrichment (6-mer frequency, TF over GST control)"
